In PubChem BioAssay (NCATS) one finds Potency, max response and outcome data, which are given here for 16 compounds.

Experiment [1] concerns Zika virus NS2B-NS3 protease (unlinked complex). The experiment is described as follows: Primary screen GU Rhodamine qHTS for Zika virus inhibitors: Unlinked NS2B-NS3 protease assay (AID 1347159). Further: nearly all actives have a fitted effect of over 60% in size. Further: potency means the concentration at half of the fitted maximal effect. The method in brief:
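In dose–response format, inhibition of unlinked protease (25 nM) was measured with 1.5 microM bis-peptide Rhodamine110 substrate. Aprotinin served as the intraplate control.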
(In general: Quantitative high-throughput screening tests each substance at several concentrations.)

Experiment [2] has as its target Cytochrome P450 2D6 (Homo sapiens) (UniProt P10635). The experiment is described as follows: Cytochrome P450 family 2 subfamily D member 6 (CYP2D6) small molecule antagonists: luciferase biochemical (cell-free) qHTS assay (AID 1645840; active means well fitted curve in the direction sought with a large enough effect in the repeat runs; an effect the other way counts as inactive or inconclusive; further: nearly all actives have a fitted effect of over 55% in size; further: potency means the concentration at half of the fitted maximal effect). A digest of the protocol: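 P450-Glo CYP2D6 system: proluciferin substrate converted by enzyme to luciferin, read by luminescence proportional to activity. Enzyme-substrate mix with compound 10 min at room temperature, then NADPH regeneration 1 h before detection reagent.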

Experiment [3] has as its target Cytochrome P450 2C9 (Homo sapiens) (UniProt P11712). The experiment is described as follows: Cytochrome P450 family 2 subfamily C member 9 (CYP2C9) small molecule antagonists: luciferase biochemical (cell-free) qHTS assay (AID 1645842; active means well fitted curve in the direction sought with a large enough effect in the repeat runs; an effect the other way counts as inactive or inconclusive; further: nearly all actives have a fitted effect of over 55% in size; further: potency means the concentration at half of the fitted maximal effect). The method in brief:
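P450-Glo CYP2C9 system: proluciferin substrate with enzyme in mix containing 0.4% BSA, 10 min at room temperature, then NADPH regeneration solution added and incubated 1 h at 37C. Detection reagent stopped reaction; luminescence read after 20 min as RLU.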

The nature of experiment [4]: Primary qHTS for inhibitors of nuclear receptor binding SET domain protein 2 (NSD2) in an isogenic RCH-ACV NSD2 p.E1099K mutant (9B) (AID 1645876). Further: nearly all actives have a fitted effect of over 70% in size. Further: potency means the concentration at half of the fitted maximal effect.
Experiment [5] has as its system CRL-7250. The experiment is described as follows: Cytotoxic Profiling of Annotated Libraries Using Quantitative High-Throughput Screening (AID 1296008). Further: nearly all actives have a fitted effect of over 60% in size. Further: potency means the concentration at half of the fitted maximal effect. On max response: on the % scale 0 is the no-effect control and ±100 the full control effect. Conditions: Five cell lines viability, CellTiter-Glo ATP luminescence, 48-72 h; max response: active compounds read low. The method in brief: (§1)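 Cytotoxicity was measured as CellTiter-Glo ATP luminescence, read after 10 min at room temperature. Compound treatment of the cells lasted 48 or 72 hr at 37 degrees Celsius in a qHTS format.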
In general terms: Cellular ATP, detected with luciferase, serves as a proxy for viable cell number.

A further experiment deals with KB-3-1. The experiment is described as above. Conditions: Five cell lines viability, CellTiter-Glo ATP luminescence, 48-72 h; max response: active compounds read low. A digest of the protocol: as §1
A further experiment deals with HACAT. The experiment is described as follows: qHTS assay to identify novel small-molecules to repurpose for Merkel cell carcinoma treatment (AID 1296009). Further: nearly all actives have a fitted effect of over 60% in size. Conditions: MCC and control cell lines, CellTiter-Glo viability, 72 h; at 44.8 µM (top of the series) unless noted. The method in brief:
(§2)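 Cell viability, measured as CellTiter-Glo luminescence, was normalized between DMSO and no-cell wells. The cells had been exposed to 8- or 11-point compound dilutions for 72 hr at 37 degree celsius.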

The subject of another experiment is NIH3T3. The experiment is described as above. Conditions: MCC and control cell lines, CellTiter-Glo viability, 72 h; at 44.8 µM (top of the series) unless noted. The method in brief:
as §2

The next experiment concerns HeLa. Kind of experiment: Primary qHTS to identify gynecologic anti-cancer compounds using libraries of approved drugs and bioactive compounds (AID 1345084). Further: nearly all actives have a fitted effect of over 55% in size. Further: potency means the concentration at half of the fitted maximal effect. Conditions: Gynecologic cancer cell panel viability, ATPlite luminescence, 48 h; series mostly up to 57.5 µM. The method in brief:
(§3)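 Cells, 1,000 per well, were allowed to settle for 16 h at 37 C before compound addition. Five concentrations were tested for 48 h, and viability was read by ATPlite luminescence after 15 min at room temperature.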

The next experiment has as its system SKOV3. Described as above. The following applies: Gynecologic cancer cell panel viability, ATPlite luminescence, 48 h; series mostly up to 57.5 µM. The method in brief:
as §3

A short description of experiment [6]: Primary qHTS for inhibitors of nuclear receptor binding SET domain protein 2 (NSD2) in an RCH-ACV wild type WT cells (2C) (AID 1645877). Further: nearly all actives have a fitted effect of over 70% in size. Further: potency means the concentration at half of the fitted maximal effect.
The test system of another experiment is HEK293. The experiment is described as follows: Cytotoxic Profiling of Annotated Libraries Using Quantitative High-Throughput Screening (AID 1296008). Further: nearly all actives have a fitted effect of over 60% in size. Further: potency means the concentration at half of the fitted maximal effect. On max response: on the % scale 0 is the no-effect control and ±100 the full control effect. The following applies: Five cell lines viability, CellTiter-Glo ATP luminescence, 48-72 h; max response: active compounds read low. A digest of the protocol:
as §1

Experiment [7] in a line: P-glycoprotein substrates identified in KB-8-5-11 adenocarcinoma cell line, qHTS therapeutic library screen (AID 1346987). Further: nearly all actives have a fitted effect of over 65% in size. Further: potency means the concentration at half of the fitted maximal effect. The method in brief: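 Compounds are pinned in dose-response onto KB-8-5-11 cells (500 cells/well, colchicine-free medium) and left 72 h at 37 degree C. CellTiter-Glo luminescence then yields AC50 values.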
Experiment [8] relates to CRL-7250. The experiment is described as follows: qHTS assay to identify novel small-molecules to repurpose for Merkel cell carcinoma treatment (AID 1296009). Further: nearly all actives have a fitted effect of over 60% in size. Conditions: MCC and control cell lines, CellTiter-Glo viability, 72 h; series mostly up to 92 µM. The method in brief: as §2
Experiment [9] is described as follows: P-glycoprotein substrates identified in KB-3-1 adenocarcinoma cell line, qHTS therapeutic library screen (AID 1346986). Further: nearly all actives have a fitted effect of over 60% in size. The method in brief: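 Viability read by CellTiter-Glo after 72 h compound exposure in dose-response of KB-3-1 and KB-8-5-11 (P-gp-high) cells. Hits needed AC50 < 10 uM, >50% maximum response and curve class -1.1 to -2.4. Cherry-picks retested ± tariquidar, including pcDNA/MDR-19 HEK-293 pair.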

Records with an inconclusive call do not appear. Unmarked numbers belong to inactive results. Activity calls are given as the source filed them. Unless noted, the call rests on the fitted dose curve; in most records, active means well fitted curve in the direction sought with a large enough effect; inconclusive means small, poorly fitted or top-dose-only effect, or another doubt; inactive means no such curve, though single readings can be large; an effect the other way counts as inactive or inconclusive.

Chain of Cytochrome P450 2C9 (Homo sapiens) (P11712 whole entry, looked up): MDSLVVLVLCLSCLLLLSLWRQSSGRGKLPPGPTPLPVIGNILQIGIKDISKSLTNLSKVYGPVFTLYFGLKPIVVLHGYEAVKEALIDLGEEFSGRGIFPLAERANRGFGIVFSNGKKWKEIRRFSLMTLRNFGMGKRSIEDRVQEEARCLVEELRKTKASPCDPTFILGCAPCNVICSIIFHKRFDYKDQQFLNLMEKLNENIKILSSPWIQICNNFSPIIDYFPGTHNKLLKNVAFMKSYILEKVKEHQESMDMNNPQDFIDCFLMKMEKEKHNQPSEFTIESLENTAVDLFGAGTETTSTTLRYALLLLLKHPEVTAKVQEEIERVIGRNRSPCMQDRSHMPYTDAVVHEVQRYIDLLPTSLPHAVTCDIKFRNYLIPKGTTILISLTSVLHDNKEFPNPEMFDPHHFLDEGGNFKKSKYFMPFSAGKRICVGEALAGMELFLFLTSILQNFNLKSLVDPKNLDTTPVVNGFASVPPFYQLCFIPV
Chain of Cytochrome P450 2D6 (Homo sapiens) (P10635 whole entry, looked up): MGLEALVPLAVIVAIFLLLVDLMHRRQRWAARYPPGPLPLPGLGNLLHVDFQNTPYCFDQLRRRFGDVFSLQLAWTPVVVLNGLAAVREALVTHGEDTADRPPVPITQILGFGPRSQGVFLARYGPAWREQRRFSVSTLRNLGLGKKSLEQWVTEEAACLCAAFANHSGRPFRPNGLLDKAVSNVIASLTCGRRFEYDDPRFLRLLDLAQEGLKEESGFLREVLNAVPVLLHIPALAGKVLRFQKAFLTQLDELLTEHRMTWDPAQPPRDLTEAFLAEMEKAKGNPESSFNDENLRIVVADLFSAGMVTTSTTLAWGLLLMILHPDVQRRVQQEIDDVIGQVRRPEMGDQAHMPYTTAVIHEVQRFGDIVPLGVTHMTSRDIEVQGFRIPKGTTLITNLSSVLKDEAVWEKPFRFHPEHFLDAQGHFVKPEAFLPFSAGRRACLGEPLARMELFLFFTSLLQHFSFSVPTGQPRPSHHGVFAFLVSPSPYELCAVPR

For `Cc1ccc2c(c1)[C@H]1CN(C)CC[C@H]1N2C(=O)CSc1nnnn1-c1ccc(Cl)cc1`, the Potency result (in [1]; in experiment [3]; in experiment [4]; in the experiment with HeLa; in the experiment on SKOV3) was “inactive” in each case. Also, in [2], the Potency was 10.7 µM (active). The max response in the experiment with CRL-7250 [5] was 0.988%; in the experiment with KB-3-1, -5.2%. In addition, the compound was called inactive in the experiment on HACAT and in the experiment with NIH3T3.
Take `CC(=O)O[C@H]1C[C@]2(O)[C@@H]3CC[C@@H]4C[C@@H](O)CC[C@]4(C)[C@H]3CC[C@]2(C)[C@H]1c1ccc(=O)oc1`: the Potency in experiment [4] was 0.0459 µM (active); in experiment [6], 0.0578 µM (active); with CRL-7250 [5] it was 0.0517 µM (active); with HEK293, 0.0461 µM (active); with KB-3-1, 0.058 µM (active); in the experiment on HeLa it was 0.316 µM (active). Further, the Potency with SKOV3 was 0.1 µM (active).
Turning to `CCOc1ccc(Oc2ccc(OCc3cc(F)ccc3F)cc2)c(N)c1`, the Potency entry (in [7]; in [1]; with CRL-7250 [8]; in the experiment on HeLa; in the experiment on SKOV3) was “inactive” each time. In addition, the Potency in experiment [3] was 10.7 µM (active). Further, the compound was called inactive in the experiment on CRL-7250 [5]. Besides, the max response in the experiment with KB-3-1 is -0.382%.
Regarding `CC[C@H](O)[C@@H](C)[C@H]1O[C@@H]1C[C@H](C)/C=C/C=C(\C)[C@H]1OC(=O)C[C@H](O)CC[C@@](C)(O)[C@@H](OC(C)=O)/C=C/[C@@H]1C`, the Potency in experiment [7] was 0.0092 µM (active); in experiment [4], 0.0058 µM (active); in the experiment on CRL-7250 [5], 0.0164 µM (active); in the experiment with HEK293, 0.0041 µM (active); in the experiment on KB-3-1, 0.0052 µM (active). In addition, the Potency entry in experiment [1] and in [6] was “inactive” throughout.
Regarding `CN(C)[C@@H]1C(=O)C(C(N)=O)=C(O)[C@@]2(O)C(=O)C3=C(O)c4c(O)ccc(Cl)c4[C@@](C)(O)C3C[C@@H]12` (stereo not given in full), the Potency result (in experiment [7]; in experiment [1]; in experiment [4]; in experiment [6]; in the experiment with HeLa; with SKOV3) was “inactive” each time. The figures for the max response in the experiment on CRL-7250 [5], in the experiment on HEK293 and in the experiment on KB-3-1 were -6.15%, 0.697% and -13.4%, respectively. In the experiment on NIH3T3, the outcome was inactive.
Take `C=C1C2(C)CC3C(C)(O)C4=CC(=O)OC(C)(C)C4=CCC3(C)C13C(=O)OC(C)C3(O)C2=O` (stereo not given): the Potency entry (in [1]; in the experiment with HeLa; in the experiment on SKOV3) was “inactive” each time. Further, the max response with CRL-7250 [5] was -8.29%; in the experiment with HEK293, -2.5%; in the experiment on KB-3-1, -10.5%.
As for `CCCCCCC1C(=O)O[C@H](C)[C@H](NC(=O)c2cccc(NC=O)c2O)C(=O)O[C@@H](C)[C@@H]1OC(=O)CC(C)C` (stereo not given in full), the Potency is 6.31 µM (active) in experiment [1]; 0.0115 µM (active) in experiment [4]; 0.58 µM (active) in the experiment with CRL-7250 [5]; 0.164 µM (active) with HEK293; 0.794 µM (active) in the experiment with SKOV3.
On to `COC1CC(O[C@H]2CC[C@@]3(C)C(CCC4C3CC[C@]3(C)C(C5=CC(=O)OC5)CCC43O)C2)OC(C)C1OC1OC(COC2OC(CO)C(O)C(O)C2O)C(O)C(O)C1O` (stereo not given in full), for which the Potency was 1.74 µM (active) in [7]; 0.975 µM (active) in [4]; 1.73 µM (active) in experiment [6]; 0.693 µM (active) in the experiment on CRL-7250 [5]; 1.74 µM (active) in the experiment with HEK293; 2.76 µM (active) in the experiment with KB-3-1. The Potency in the experiment on HeLa is 2.82 µM (active); in the experiment on SKOV3, 3.16 µM (active). Besides, in experiment [1], the Potency result is “inactive”.
As to `CC(=O)C1CCC2C3CCC4C[C@@H](O)CCC4(C)C3CCC12C` (stereo not given in full), the Potency result in [1] was “inactive”. In addition, the max response was 3.25% in the experiment with CRL-7250 [5] and 0.129% in the experiment on KB-3-1. Besides, the compound was called inactive with NIH3T3.
For `C[C@H]1CN(CC[C@H](O)C2CCCCC2)CC[C@@]1(C)c1cccc(O)c1`, the Potency entry (in experiment [1]; in the experiment with SKOV3) was “inactive” in each case. Further, the Potency in [2] is 5.35 µM (active). In addition, the max response with CRL-7250 [5] is 4.91%; in the experiment on KB-3-1 it was -5.46%.
With `O=S(=O)(c1ccccc1F)N1CCOc2c(N3CCNCC3)cccc21`, the Potency entry (in experiment [9]; in experiment [7]; in [1]; in experiment [2]; in the experiment on SKOV3) was “inactive” in each case. In addition, in experiment [3], the Potency was 9.52 µM (active). The max response with CRL-7250 [5] was 2.13%. Also, the result with KB-3-1 and in the experiment with HACAT was inactive.
For the compound `C=C(C)[C@@]12O[C@@H]1[C@@]1(C)C(=C[C@H]2O)CC[C@@H](O)[C@@H]1C`, the Potency entry (in [9]; in [1]; in experiment [4]; in experiment [6]; in the experiment on HeLa; in the experiment on SKOV3) was “inactive” in each case. Also, the max response in the experiment on CRL-7250 [5] was -1.42%. In addition, in the experiment with KB-3-1, the outcome was inactive.
With `C=C1CC[C@H]2[C@@H](/C=C(\C)C(=O)[C@@]3(OC(C)=O)C[C@H](C)[C@H](OC(=O)c4ccccc4)[C@@H]3[C@H]1OC(C)=O)C2(C)C`, the Potency result (in experiment [7]; in experiment [1]; with HeLa; with SKOV3) was “inactive” in each case. Also, the max response in the experiment on CRL-7250 [5] is 1.55%; in the experiment with KB-3-1, 4.96%.
With `O=C(N1CCCCC1Cc1ccccc1)n1cc(-c2ccc(-c3ccccc3)cc2)nn1` (stereo not given), the Potency entry (in experiment [1]; in experiment [2]; with SKOV3) was “inactive” each time. Moreover, the Potency in [3] was 2.68 µM (active). In the experiment on CRL-7250 [5], the max response was 2.49%. The compound was classed as inactive in the experiment with HACAT and with NIH3T3.
In the case of `C[C@]12CC[C@@H](O)C[C@@H]1CC[C@@H]1[C@@H]2CC[C@]2(C)C(=O)[C@@H](Br)C[C@@H]12`, the Potency result (in [1]; in the experiment on HeLa; in the experiment with SKOV3) was “inactive” in each case. Further, the Potency in experiment [4] is 6.49 µM (active). The max response is -20.8% in the experiment with CRL-7250 [5] and 9.47% in the experiment with KB-3-1. Moreover, the compound was called inactive with HACAT.
For the compound `O=C(C[C@@H]1NCCC[C@H]1O)Cn1cnc2ccccc2c1=O`, the Potency in experiment [7] is 0.259 µM (active); in experiment [4], 0.129 µM (active); in experiment [6], 0.145 µM (active); in the experiment on CRL-7250 [5], 0.231 µM (active); in the experiment with KB-3-1, 0.259 µM (active); with HeLa it was 1.78 µM (active). In addition, the Potency entry in experiment [1] was “inactive”.
